# Reference: the supplement of paper PMC13380429
# Columns and labels:
# [1] = test system: Vero E6 infected with SARS-CoV-2; assay: morphology score (similarity to uninfected cells); higher = more like uninfected cells; details: 24 h
# [2] = test system: Vero E6 infected with SARS-CoV-2; assay: SARS-CoV-2 infection rate relative to infected DMSO; higher = more infection, active = 60 or less; details: 24 h
Structure (SMILES),morphology score [1],SARS-CoV-2 infection rate [2]
CSc1nc(NC2CCCC2)c([N+](=O)[O-])c(NC2CCCC2)n1 (10 µM),0.349,88% (inactive)
Nc1nc2c(ncn2[C@@H]2O[C@H](CO)[C@@H](O)[C@H]2O)c(=O)[nH]1 [guanosine] (10 µM),0.0982,106% (inactive)
Oc1noc2c1CCNC2 [gaboxadol] (10 µM),0.0535,106% (inactive)
NC(=O)C[C@H](N)C(=O)O [L-asparagine] (10 µM),0.14,94% (inactive)
CC(C)(C)NCC(O)c1cc(Br)no1 (stereo unspecified) [broxaterol] (10 µM),-0.00593,112% (inactive)
O=C(Nc1cnccc1Cl)N1CCN(Cc2ccc3c(c2)OC(F)(F)O3)CC1 (10 µM),0.0915,106% (inactive)
NCC(CC(=O)O)c1ccc(Cl)cc1 (stereo unspecified) [baclofen] (10 µM),0.138,109% (inactive)
Cc1n[nH]c(C)c1Cc1sc2c(c1C(=O)N1C[C@H](O)CO1)c(=O)n(C)c(=O)n2CC(C)C (10 µM),0.0657,106% (inactive)
CNCC[C@H](Oc1cccc2ccccc12)c1cccs1 [duloxetine] (10 µM),0.747,47% (active)
Cc1cc(C)nc(SCC(=O)Nc2ncc(Cc3cccc4ccccc34)s2)n1 (10 µM),0.211,96.5% (inactive)
CC(C)c1c2cc(-c3ccnc(N[C@H]4CC[C@H](NC5CCOCC5)CC4)n3)ccc2nn1C (0.833333 µM),0.108,90.5% (inactive)
Cc1cc(-c2nc3cc(F)ccc3s2)ccc1NC(=O)[C@@H](N)CCCCN [phortress] (10 µM),-0.32,120% (inactive)
COc1cc(C)nc(-n2nc(C)cc2OC)n1 [epirizole] (10 µM),0.0529,111% (inactive)
O=C(c1ccccc1)C(O)c1ccccc1 (stereo unspecified) [benzoin] (10 µM),-0.114,101% (inactive)
CCC1(c2ccc(N)cc2)CCC(=O)NC1=O (stereo unspecified) [aminoglutethimide] (10 µM),-0.0825,110% (inactive)
CCCC[C@]1(CC)CS(=O)(=O)c2cc(CNC(CC(=O)O)CC(=O)O)c(OC)cc2[C@@H](c2ccccc2)N1 (10 µM),0.0912,90.5% (inactive)
COc1cc2nc(N3CCN(C(=O)c4ccco4)CC3)nc(N)c2cc1OC [prazosin] (10 µM),-0.0585,107% (inactive)
O=c1[nH]c(=O)n([C@H]2C[C@H](O)[C@@H](CO)O2)cc1I [idoxuridine] (10 µM),0.0252,108% (inactive)
NCCNCCNCCN [trientine] (10 µM),-0.00487,106% (inactive)
CCOC(=O)c1c(O)nc2cccc3c2c1-c1ccccc1C3=O (10 µM),-0.157,117% (inactive)
CC(C)(Cc1ccc2ccccc2c1)NC[C@@H](O)COc1cccc(Cl)c1C#N (10 µM),0.703,9.5% (active)

Structure (SMILES),morphology score [1],SARS-CoV-2 infection rate [2]
CC(C)=CCC[C@](C)(O)[C@H]1CC[C@]2(C)[C@@H]1[C@H](O)C[C@@H]1[C@@]3(C)CC[C@H](O)C(C)(C)[C@@H]3[C@@H](O)C[C@]12C [hemomex-s] (10 µM),0.173,104% (inactive)
NC(=O)OCC(COC(N)=O)c1ccccc1 [felbamate] (10 µM),-0.0125,99% (inactive)
CC(C)(C)C(=O)OCOC(=O)[C@@H]1N2C(=O)C[C@H]2S(=O)(=O)C1(C)C [sulbactam-pivoxil] (10 µM),0.184,89% (inactive)
CCc1cnn2c(NCc3ccc[n+]([O-])c3)cc(N3CCCC[C@H]3CCO)nc12 [dinaciclib] (0.833333 µM),-0.154,116% (inactive)
CS(=O)(=O)c1ccc(-c2cnc(N)c(C(=O)Nc3ccccc3)n2)cc1 (10 µM),0.278,87% (inactive)
Cc1nc2sccn2c(=O)c1CCN1CCC(=C(c2ccccc2)c2ccc(F)cc2)CC1 (10 µM),0.149,81.5% (inactive)
Cc1c(F)cccc1NC(=O)Nc1ccc(Cl)c(S(=O)(=O)[C@H]2CCCNC2)c1O [danirixin] (10 µM),0.19,98% (inactive)
CC(=O)C(=Cc1cc(O)c(O)c([N+](=O)[O-])c1)C(C)=O [nitecapone] (10 µM),0.103,102% (inactive)
COc1ccc(CN2C(=O)C(=O)c3cc(OC(F)(F)F)ccc32)cc1 (0.833333 µM),0.0284,102% (inactive)
C1N2CN3CN1CN(C2)C3 [methenamine] (10 µM),0.11,100% (inactive)
CC(=O)N[C@@H](CC(C)C)C(=O)O [acetyl-l-leucine] (10 µM),0.134,94.5% (inactive)
O=C(Nc1cnc(Cl)nc1)c1ccc(F)c(F)c1 (10 µM),0.0439,101% (inactive)
OB1OCc2cc(Cl)ccc21 (10 µM),-0.0961,106% (inactive)
COc1ccc(S(=O)(=O)Nc2nc(-c3cccc([N+](=O)[O-])c3)cs2)cc1OC (10 µM),-0.00369,107% (inactive)
Cc1cc(I)ccc1Nc1c(C(=O)NOCC2CC2)cc(F)c(F)c1F (10 µM),0.0652,113% (inactive)
COc1ccc2c(Oc3ccc(NC(=O)c4c(C)n(CC(C)(C)O)n(-c5ccccc5)c4=O)nc3)ccnc2c1 (10 µM),0.316,98% (inactive)
CC(=O)NC1CCSC1=O (stereo unspecified) [citiolone] (10 µM),-0.0164,107% (inactive)
CO[C@H]1/C=C/O[C@@]2(C)Oc3c(C)c(O)c4c(O)c(c(/C=N/N5CCN(C6CCCC6)CC5)c(O)c4c3C2=O)NC(=O)/C(C)=C\C=C\[C@H](C)[C@H](O)[C@@H](C)[C@@H](O)[C@@H](C)[C@H](OC(C)=O)[C@@H]1C [rifapentine] (10 µM),0.192,107% (inactive)
CO[C@@H]1[C@@H](O[C@@H]2O[C@H](C)[C@@H](O[C@H]3C[C@@](C)(O)[C@@H](OC(=O)CC(C)C)[C@H](C)O3)[C@H](N(C)C)[C@H]2O)[C@@H](CC=O)C[C@@H](C)[C@@H](O)/C=C/C=C/C[C@@H](C)OC(=O)C[C@H]1OC(C)=O [josamycin] (10 µM),-0.0313,113% (inactive)
Cc1cc2c(cc1CC(=O)c1sccc1S(=O)(=O)Nc1onc(C)c1Cl)OCO2 [sitaxentan] (10 µM),0.015,101% (inactive)
C[C@]12CCC(=O)C(O)=C1CC[C@@H]1[C@@H]2CC[C@]2(C)C(=O)CC[C@@H]12 [formestane] (10 µM),-0.134,115% (inactive)

Structure (SMILES),morphology score [1],SARS-CoV-2 infection rate [2]
Cc1ccc2c(-c3ccccc3)nc(=O)n(C(C)C)c2c1 [proquazone] (10 µM),0.0698,103% (inactive)
CC/C(=C(/c1ccc(/C=C/C(=O)O)cc1)c1ccc2[nH]ncc2c1)c1ccc(F)cc1Cl (10 µM),0.0792,103% (inactive)
CCCCC[C@H](O)/C=C/[C@H]1[C@H](O)CC(=O)[C@@H]1CCCCCCC(=O)O [alprostadil] (10 µM),0.11,90.5% (inactive)
CN(C)c1ccc(-c2nc3c(N4CCN(CC(=O)Nc5nccs5)CC4)c(Cl)cnc3[nH]2)cc1 (10 µM),0.47,74.5% (inactive)
CC(C)(N)Cc1ccccc1 [phentermine] (10 µM),-0.154,118% (inactive)
CCCCCCCCCCCCCCCCCCN(CCCCCCCCCCCCCCCCCC)CCCN(CCO)CCO [avridine] (10 µM),0.0689,102% (inactive)
CC(C)CN(C[C@@H](OP(=O)(O)O)[C@H](Cc1ccccc1)NC(=O)O[C@H]1CCOC1)S(=O)(=O)c1ccc(N)cc1 [fosamprenavir] (10 µM),-0.123,109% (inactive)
O=C(O)c1ccc(-c2c[nH]c3ncc(-c4ccccc4)cc23)cc1C1CCCC1 (10 µM),0.309,89.5% (inactive)
Nc1nc(N)c2nc(-c3ccccc3)c(N)nc2n1 [triamterene] (0.833333 µM),-0.174,118% (inactive)
CCCc1ccc(C(=O)O)cc1 [4-propylbenzoic-acid] (10 µM),0.187,95% (inactive)
O=C(N[C@@H]1CC[C@@H](c2cccc(F)c2F)CN(CC(F)(F)F)C1=O)N1CCC(n2c(=O)[nH]c3ncccc32)CC1 [telcagepant] (10 µM),0.0561,102% (inactive)
Clc1ccc(Cn2c(CN3CCCC3)nc3ccccc32)cc1 [clemizole] (10 µM),0.153,103% (inactive)
Cc1oc(-c2ccccc2)nc1CCC(=O)c1ccc(CC2SC(=O)NC2=O)cc1 (stereo unspecified) [darglitazone] (10 µM),0.276,98.5% (inactive)
N#CC(c1ccccc1)(c1ccccc1)c1ccccc1Cl (10 µM),0.164,89% (inactive)
CC1(COc2ccc(CC3SC(=O)NC3=O)cc2)CCCCC1 (stereo unspecified) [ciglitazone] (10 µM),0.036,110% (inactive)
CC[N+](CC)(CC(=O)Nc1c(C)cccc1C)Cc1ccccc1 [denatonium-benzoate] (10 µM),0.144,116% (inactive)
CCCOc1ccc(C(=O)OCCN(CC)CC)cc1N [proxymetacaine] (10 µM),-0.0115,108% (inactive)
C=CCNc1nc(NCC=C)nc(N2CCN(C(c3ccc(F)cc3)c3ccc(F)cc3)CC2)n1 [almitrine] (10 µM),0.136,101% (inactive)
CCN(CC)CCOC(=O)C1(C2CCCCC2)CCCCC1 [dicycloverine] (10 µM),0.311,90% (inactive)
CN1CCN(c2c(F)cc3c(=O)c(C(=O)O)cn4c3c2SCC4)CC1 [rufloxacin] (10 µM),0.0805,103% (inactive)
CCCC(C)C1(CC)C(=O)NC(=S)NC1=O (stereo unspecified) [thiopental] (10 µM),0.132,110% (inactive)
